biological target: SLC50A1; assay: pooled miR-30 sensor sort-seq; sequence = guide strand; settings: shRNA
Note: reference of the scale not given here.

Row | Sequence | sensor-assay potency score (higher = more potent)
1 | TGATTTAGTTTGAATCACCTTA | 0.457
2 | TTATCCTCAAAGTCATCTCTTG | -0.683
3 | TTGATTTAGTTTGAATCACCTT | -0.06
4 | TTGGACACCATGATATAGGGAT | 0.348
5 | ATATAGGGATCTCTGAGTCGAA | -0.899
6 | TCTGAGTCGAAACCCATAGAGG | -1.58
7 | TATAGGGATCTCTGAGTCGAAA | -1.32
8 | TTAGTTTGAATCACCTTAGCCA | 0.6
9 | TCGCATGTGCCTGAGGTCCGAG | -1.22
10 | TAGTTTGAATCACCTTAGCCAA | -1.16
11 | TTCCTGTCTTGCTCCTGGGGGT | -0.7

biological target: SLC5A9; assay: as above; settings: shRNA

Row | Sequence | sensor-assay potency score (higher = more potent)
12 | TGGTCTGTGCACCAACACCAGG | -1.88
13 | TTCTTTGGCAGACATCAGGGTC | -0.689
14 | TAACAAGTCATGTCTCTCCAAC | -0.907
15 | TTCTACTCTCAAGACACACATT | -0.868
16 | TTGTTTAATCTGTCTACACTGA | -0.279
17 | TTAACAAGTCATGTCTCTCCAA | -0.0979
18 | TAGGCGTGCAGACCAACTCTGG | -1.48
19 | TTAGAGAGTAGGAAGAGGCAGA | 0.115
20 | TTGTCTAAGAGCTTTCTGCCCA | -0.317
21 | TAGTCCATTGTCTAAGAGCTTT | -1.07
22 | TGTTGGAACATCCCACTCGGGC | -1.24
23 | AGGAACACCACAAACACTCTGC | -0.94

biological target: SLC6A11; assay: as above; settings: shRNA

Row | Sequence | sensor-assay potency score (higher = more potent)
24 | ATAATTGTTATAACTTCCCAGA | -0.808
25 | TTCTGCAGAGACACATGGCTGT | 0.541
26 | TAGGAGATAACAGACAAGGCTA | 0.294
27 | TTCAATGTTATCATAGAACCGG | -0.488
28 | TTCACTTGTGAACTGCCCCAGA | -0.108
29 | TTATCATAGAACCGGTTGCTTC | -1.38
30 | TCAATGTTATCATAGAACCGGT | -0.663
31 | TTAACTGTCACCATCCGTGGGC | 0.397
32 | TAGAACTTGATGCCCTCTGAGG | -1.22
33 | TAGGAGAAAAAGATCTGCGTTC | -0.00212
34 | TCATTAACTGTCACCATCCGTG | -0.565
35 | TACAAGTAGAACTTGATGCCCT | 0.00476

biological target: SLC6A17; assay: as above; settings: shRNA

Row | Sequence | sensor-assay potency score (higher = more potent)
36 | TTGTCCTGCTTATTGTAGCTGG | -0.728
37 | TACATCTCCATGTAGTCCTTTG | -1.15
38 | AAGAAGAACATGACGGACCAGA | 0.0729
39 | TATATAGTGCCACACACCGATG | -1.62
40 | TACTGCAGCTTACTGTTCCAGG | -0.506
